# Results filed as inconclusive are left out. A call without a number means that no potency is given here. A number with no mark means an inactive call. Active and inactive are the calls of the source. The call rests on the fitted dose curve; in most records, active means well fitted curve in the direction sought with a large enough effect; inconclusive means small, poorly fitted or top-dose-only effect, or another doubt; inactive means no such curve, though single readings can be large; an effect the other way counts as inactive or inconclusive.
# Tests used:
# [1] = molecular target: Cellular tumor antigen p53 (Homo sapiens) (UniProt P04637); test: Primary qHTS for small molecule compounds that upregulate eGFP-tagged delta133p53alpha (in N-terminal) cells. (AID 2060322); conditions: NCI-H358 eGFP-delta133p53alpha fluorescence, 24 h; activation: stronger effect = higher value; further: series mostly up to about 56 µM; nearly all actives have a fitted effect of over 75% in size
# Procedure, shortened: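 NCI-H358 cells pre-induced 24 h with 10 ng/ml doxycycline to express N-terminal eGFP-delta133p53alpha, then dosed 24 h at 37C without doxycycline; fixed, Hoechst-stained, GFP intensity by laser scanning cytometry, normalized to DMSO (0%) and 57.5 uM 5-azacytidine (100%).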
# [2] = molecular target: Aldehyde dehydrogenase, mitochondrial (Homo sapiens) (UniProt P05091); test: qHTS for Inhibitors of the Aldehyde Dehydrogenase Family (ALDH2) Primary screen (AID 2061308); further: nearly all actives have a fitted effect of over 55% in size
# [3] = BET inhibitor-based combinations targeting novel dependencies in MECOM-rearranged (r) AML: SET-2 cell line (AID 2202231); conditions: SET-2 AML cells viability, CellTiter-Glo luminescence, 48 h; viability: stronger effect = lower value, series mostly up to about 46 µM; further: nearly all actives have a fitted effect of over 35% in size
# Procedure, shortened: (§1)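 Viability of cells (500 per well) is scored by luminescent CellTiter-Glo at 48 hr post-dosing. Eleven-point titrations are normalized to DMSO and empty controls and reduced to AUC values.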
# [4] = BET inhibitor-based combinations targeting novel dependencies in MECOM-rearranged (r) AML: UCSD-AML1 cell line (AID 2202235); further: series mostly up to about 46 µM; nearly all actives have a fitted effect of over 40% in size
# Procedure, shortened: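 Using pin-tool transfer, drugs were added in 11 doses to cells (500/well), incubated 48 hr, and assessed with CellTiter-Glo. Z-AUC is a mean-centring transformation applied separately to each screened line.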
# [5] = BET inhibitor-based combinations targeting novel dependencies in MECOM-rearranged (r) AML: AML-191 cell line (AID 2202236; further: nearly all actives have a fitted effect of over 35% in size)
# Procedure, shortened: as §1
# [6] = molecular target: Retinaldehyde dehydrogenase 3 (Homo sapiens) (UniProt P47895); test: qHTS for Inhibitors of the Aldehyde Dehydrogenase Family (ALDH1A3) Validation screen (AID 2061312); further: nearly all actives have a fitted effect of over 45% in size; further: potency means the concentration at half of the fitted maximal effect
# [7] = molecular target: Retinaldehyde dehydrogenase 3 (Homo sapiens) (UniProt P47895); test: qHTS for Inhibitors of the Aldehyde Dehydrogenase Family (ALDH1A3) Confirmatory screens (AID 2061311); further: potency means the concentration at half of the fitted maximal effect; nearly all actives have a fitted effect of over 60% in size
# [8] = molecular target: Aldehyde dehydrogenase 1A1 (Homo sapiens) (UniProt P00352); test: qHTS for Inhibitors of the Aldehyde Dehydrogenase Family (ALDH1A1) Confirmatory screens (AID 2061316); further: nearly all actives have a fitted effect of over 65% in size
# [9] = molecular target: Retinaldehyde dehydrogenase 3 (Homo sapiens) (UniProt P47895); test: qHTS for Inhibitors of the Aldehyde Dehydrogenase Family (ALDH1A3) Primary screen (AID 2061315); further: potency means the concentration at half of the fitted maximal effect
# Chain of Cellular tumor antigen p53 (Homo sapiens) (P04637 whole entry, looked up): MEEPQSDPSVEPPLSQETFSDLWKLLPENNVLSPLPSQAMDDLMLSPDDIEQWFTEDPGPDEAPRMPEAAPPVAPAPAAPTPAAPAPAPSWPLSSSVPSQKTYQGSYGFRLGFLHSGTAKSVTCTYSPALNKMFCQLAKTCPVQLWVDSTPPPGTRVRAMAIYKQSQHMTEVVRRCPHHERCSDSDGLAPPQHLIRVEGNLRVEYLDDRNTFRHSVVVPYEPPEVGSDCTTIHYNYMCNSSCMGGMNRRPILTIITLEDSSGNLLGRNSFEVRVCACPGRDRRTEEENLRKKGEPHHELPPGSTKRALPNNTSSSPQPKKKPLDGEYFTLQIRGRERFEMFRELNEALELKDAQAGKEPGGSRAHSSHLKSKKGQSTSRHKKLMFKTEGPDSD
smiles,measurement,setting,value
CC(O)/C=C/C1(O)C2(C)COC1(C)CC(O)C2 (stereo not given),activation,[1],9.82%
same,Potency,[2],inactive
CN1CCCC1Cc1c[nH]c2ccc(CCS(=O)(=O)c3ccccc3)cc12 (stereo not given),activation,[1],24.3%
same,Potency,[2],inactive
O=C(OC[C@H]1O[C@H](O[C@]2(CO)O[C@H](CO)[C@@H](O)[C@@H]2O)[C@H](O)[C@@H](O)[C@@H]1O)c1ccccc1,activation,[1],0.763%
same,Potency,[2],inactive
COc1cc(/C=C/C(=O)OC(C)(C)C(OC2OC(CO)C(O)C(O)C2O)C(=O)OCc2ccc(OC3OC(CO)C(O)C(O)C3O)cc2)ccc1O (stereo not given),activation,[1],13.7%
same,Potency,[2],inactive
C=C(C)Cn1c(SCC(=O)c2cccs2)nc2sc3c(c2c1=O)CCCC3,activation,[1],-5.73%
same,Potency,[2],inactive
C/C=C1/[C@H](O[C@@H]2O[C@H](CO)[C@@H](O)[C@H](O)[C@H]2O)OC=C(C(=O)OC)[C@H]1CC(=O)OCCc1ccc(OC(=O)C[C@@H]2C(C(=O)OC)=CO[C@@H](O[C@@H]3O[C@H](CO)[C@@H](O)[C@H](O)[C@H]3O)/C2=C/C)cc1,activation,[1],-7.14%
same,Potency,[2],inactive
CC1=CC2C(CC1OC1OC(CO)C(O)C(O)C1O)C(C)CC(=O)C2C(C)C (stereo not given),activation,[1],4.58%
same,Potency,[2],inactive
CC[C@@H]1[C@H]2CCCCN3C(=O)C[C@H]([C@@H]4[C@H]1OC(=O)[C@H]4C)[C@@H]23,activation,[1],-0.763%
same,Potency,[2],inactive
COC1CC(OC2CCC3(C)C(=CCC4C3CCC3(C)C(C(C)O)CCC43O)C2)OC(C)C1OC1OC(C)C(OC2OC(COC3OC(COC4OC(CO)C(O)C(O)C4O)C(O)C(O)C3O)C(O)C(O)C2O)C(OC)C1O (stereo not given),activation,[1],-23.7%
same,Potency,[2],inactive
NC(=O)c1ccc(OCC2NC(=O)C3CCCN3C2=O)cc1 (stereo not given),activation,[1],-12.2%
same,Potency,[2],inactive
C[C@@H]1O[C@@H](O[C@H]2[C@H](OC(=O)C34CCC(C)(C)CC3C3=CCC5C6(C)CC(O)C(O[C@@H]7O[C@H](CO)[C@@H](O)[C@H](O)[C@H]7O)C(C)(C(=O)O)C6CCC5(C)C3(CO)CC4)O[C@H](C)[C@H](O)[C@@H]2O)[C@H](O)[C@H](O)[C@H]1O[C@@H]1OC[C@@H](O)[C@H](O)[C@H]1O (stereo not given in full),activation,[1],-12.5%
same,Potency,[2],inactive
COC(=O)c1c(CC=C(C)C)c(OC2OC(CO)C(O)C(O)C2O)c2ccccc2c1OC1OC(CO)C(O)C(O)C1O (stereo not given),activation,[1],20.6%
same,Potency,[2],inactive
COc1cc2c(cc1O)C1(Cc3ccc4c(c3C1O)OCO4)[N+](C)([O-])CC2 (stereo not given),activation,[1],-8.04%
same,Potency,[2],inactive
Cc1nn(C)c2c1C(c1ccc(C(F)(F)F)cc1)C(C#N)=C(N)O2 (stereo not given),viability,[3],87.6%
same,Potency,[4],inactive
same,Potency,[5],inactive
CCC(=O)N1CCc2cc(OC)c(O)cc2C1,activation,[1],-7.64%
same,Potency,[2],inactive
same,Potency,[6],22.4 µM (active)
CC(=O)NCC1CN(c2ccc(-c3ccc(CNCc4cn[nH]n4)cc3)c(F)c2)C(=O)O1 (stereo not given),activation,[1],-4.77%
same,Potency,[2],inactive
same,Potency,[6],3.98 µM (active)
CC1=CC2=C(C)C(=O)C(C)(O)C(O)C2CO1 (stereo not given),activation,[1],-5.34%
same,Potency,[2],inactive
same,Potency,[7],22.5 µM (active)
same,Potency,[8],inactive
Cc1cc(OCCCS(C)(=O)=O)cc(C)c1-c1cccc(COc2ccc3c(c2)OCC3CC(=O)O)c1 (stereo not given),activation,[1],6.68%
same,Potency,[2],inactive
same,Potency,[6],inactive
same,Potency,[9],inactive
Cc1ccc(-c2cn3c4c(sc3n2)CCCC4)cc1,activation,[1],11%
same,Potency,[2],inactive
same,Potency,[6],25.1 µM (active)
COc1ccc(N2CCN(CCCNC(=O)Cn3c(=O)c4cccn4c4c(C)ccnc43)CC2)cc1,activation,[1],0.477%
same,Potency,[2],inactive
same,Potency,[6],inactive
same,Potency,[9],inactive
CC(=O)c1c(O)cc2cccc3c2c1CC(C)(O)O3 (stereo not given),activation,[1],6.11%
same,Potency,[2],inactive
same,Potency,[7],12.7 µM (active)
same,Potency,[9],inactive
CN(C)CCCNc1nc(CN2CCN(C(c3ccc(Cl)cc3)c3ccc(Cl)cc3)CC2)nc2ccccc12,activation,[1],16.2%
same,Potency,[2],inactive
same,Potency,[6],inactive
same,Potency,[9],inactive
CCOCCn1nc(CC)c2nc(N3CCC(C(=O)O)CC3)nc(Nc3cc(C)ccn3)c21,activation,[1],0%
same,Potency,[2],inactive
same,Potency,[6],inactive
same,Potency,[9],inactive
Clc1ccccc1CNCC1CCC(CNCc2ccccc2Cl)CC1 (stereo not given),activation,[1],29.6%
same,Potency,[2],inactive
same,Potency,[6],inactive
same,Potency,[9],inactive
COc1ccc(C2COc3cc(O)ccc3C2)c(O)c1 (stereo not given),activation,[1],-12.2%
same,Potency,[2],inactive
same,Potency,[7],17.9 µM (active)
same,Potency,[9],25.1 µM (active)
Cc1ccc(-n2nc(C(C)(C)C)cc2NC(=O)Nc2cc(COc3cccnc3)[nH]n2)cc1,activation,[1],6.21%
same,Potency,[2],inactive
same,Potency,[6],inactive
same,Potency,[9],inactive
Cc1ccnn1-c1ccc(C(=O)N2CCN(S(=O)(=O)c3ccc(Cl)c(C(F)(F)F)c3)CC2)cc1,activation,[1],-9.07%
same,Potency,[2],inactive
same,Potency,[6],inactive
same,Potency,[9],inactive
COc1ccc(C2Sc3ccccc3N(CCN(C)C)C(=O)C2OC(C)=O)cc1 (stereo not given),activation,[1],-11.5%
same,Potency,[2],inactive
same,Potency,[6],inactive
same,Potency,[9],inactive
O=C(Nc1nc2ccc([N+](=O)[O-])cc2s1)C1CCCCC1,activation,[1],17.2%
same,Potency,[2],inactive
same,Potency,[6],3.98 µM (active)
C=C(F)c1sc(CNCCCNc2cc(=O)c3ccccc3[nH]2)c(C)c1Br,activation,[1],18.1%
same,Potency,[2],inactive
same,Potency,[6],inactive
same,Potency,[9],inactive
CCCCNc1ccc(-c2ccc(CN3CCOCC3)cn2)c(NC2CCC(O)CC2)c1 (stereo not given),activation,[1],1.91%
same,Potency,[2],inactive
same,Potency,[6],inactive
same,Potency,[9],inactive
CC(NCCCc1cccc(C(F)(F)F)c1)c1cccc2ccccc12 (stereo not given),activation,[1],-2.86%
same,Potency,[2],inactive
same,Potency,[6],inactive
same,Potency,[9],inactive
COc1cncc(C#Cc2ccccn2)c1,activation,[1],1.43%
same,Potency,[2],inactive
same,Potency,[6],22.4 µM (active)
